Measured values taken from PubChem BioAssay AID1259336 (Sattelle Laboratory, UCL Respiratory, Division of Medicine, …, 2017).

Assay: C. elegans growth inhibition, whole organism, log2 fold change (AID 1259336);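 also: growth scored by imaging after five days at 20 °C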
Conditions: anthelmintic screen, stronger effect = lower value; in the data active = log2 fold change growth below about -1.8; inactive = the rest

log2 fold change growth, inactive:
C[C@H]1COC2(CCN(c3nc(=O)c4cc(C(F)(F)F)cc([N+](=O)[O-])c4s3)CC2)O1 -0.284
Cc1noc(C)c1C(=O)N1CCC[C@H](c2[nH]c3c(C)cccc3c2-c2ccncc2)C1 -0.149
Brc1c(-c2ccc3c(c2)OCO3)nc2ncccn12 0.0304
CN1CCN(c2nccc3[nH]c(-c4cccc(F)c4)cc23)CC1 -0.0356
CCOC(=O)c1cc(-c2csc(Nc3c(C)cc(C)cc3C)n2)on1 -0.726
COc1ccc(CCN2CCC(NCc3cccc(N(C)C)c3)CC2)cc1 0.27
